Source: PubChem (The Scripps Research Institute Molecular Screening Center)
Hits are enriched below; roughly 3.4% of the tested compounds scored in any of these assays.
TEAD-YAP inh – TEAD-YAP interaction inhibition, primary screen, TEAD-YAP interaction inhibitor project, luminescence, HEK-TIYL cells; TEAD-Gal4/YAP UAS-luciferase luminescence; actives 1.4% (n = 640,000); inhibition, % at 9.12 µM; in the data active = inhibition above about 32%;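 also: 0% = median of test compound wells and 100% = reference inhibitor wells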
FBW7 activator – FBW7 E3 ligase activators, primary screen, biochemical, AlphaScreen, human | F-box/WD repeat-containing protein 7 (Homo sapiens), Q969H0 | AlphaScreen FBW7–phospho-cyclin E peptide binding, activator screen | normalized activity (activation), % at 26.1 µM | actives 0.13% (n = 650,000) | AID 1259310, 2017; in the data active = normalized activity above about 1.9%;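 also: purified mutant Fbw7 with reduced substrate affinity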
Target sequence (Q969H0 whole entry, looked up): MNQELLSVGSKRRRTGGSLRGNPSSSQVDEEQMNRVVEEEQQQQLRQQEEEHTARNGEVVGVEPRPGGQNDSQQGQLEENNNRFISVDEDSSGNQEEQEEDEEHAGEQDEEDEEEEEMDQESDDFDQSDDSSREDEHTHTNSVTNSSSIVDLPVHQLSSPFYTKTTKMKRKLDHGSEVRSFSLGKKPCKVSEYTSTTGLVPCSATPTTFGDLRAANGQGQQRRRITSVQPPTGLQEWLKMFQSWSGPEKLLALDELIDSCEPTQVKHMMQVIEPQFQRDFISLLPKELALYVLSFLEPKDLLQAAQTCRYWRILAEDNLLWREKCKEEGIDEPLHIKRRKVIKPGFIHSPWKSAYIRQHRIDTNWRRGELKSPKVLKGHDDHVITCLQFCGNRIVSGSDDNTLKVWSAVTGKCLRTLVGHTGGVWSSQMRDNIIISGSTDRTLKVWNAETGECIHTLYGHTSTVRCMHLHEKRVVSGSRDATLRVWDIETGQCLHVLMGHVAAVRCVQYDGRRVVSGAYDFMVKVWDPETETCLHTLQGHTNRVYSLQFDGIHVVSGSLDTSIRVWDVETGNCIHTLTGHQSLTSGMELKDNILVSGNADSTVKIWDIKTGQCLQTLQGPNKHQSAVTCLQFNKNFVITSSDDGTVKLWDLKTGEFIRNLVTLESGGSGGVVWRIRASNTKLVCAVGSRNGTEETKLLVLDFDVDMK
GPR151 ag – activators of human GPR151, primary screen, cell-based, PathHunter beta-arrestin, luminescence; actives 1% (n = 650,000); activation, % at 11.2 µM; PathHunter beta-arrestin GPR151 cells; in the data active = activation above about 4.9%;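 also: 0% = median of compound wells and 100% = cells with positive control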
MITF primary – MITF inhibitors, primary screen, biochemical, AlphaScreen, human; Microphthalmia-associated transcription factor (Homo sapiens), O75030; AlphaScreen MITF homodimerization, bead proximity signal; inhibition, % at 2.6 µM; actives 0.91% (n = 650,000); AID 1259374, 2018; in the data active = inhibition above about 50%;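 also: 0% = vehicle wells with protein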
GPR151 confirm – GPR151 activators, triplicate retest, confirmation, cell-based, PathHunter beta-arrestin, luminescence. shares compounds with GPR151 ag. GPR151 PathHunter beta-arrestin cells, 90 min; % of EA-reagent control over plate median. activation, % at 11.2 µM. 6,700 tested, under 10 active. AID 1508609, 2020;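 active = mean percent activation across replicates above the confirmation screen cutoff of 4.91%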
GPR119 ag – GPR119 activators in beta-arrestin cells, counter-screen for GPR151 activator project, cell-based, PathHunter beta-arrestin, luminescence, triplicate | shares compounds with GPR151 ag | 90 min; 0 = compound-well median, 100 = enzyme-acceptor control | activation, % at 11.2 µM | actives 0.3% (n = 6,700) | AID 1508611, 2020;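 active = mean percent activation in the counterscreen above 29.09%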;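 also: counterscreen on off-target GPR119 to flag nonselective hits from the GPR151 activator screen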
Starred values were filed as active, the others as inactive.

`COc1ccc(C(=O)CC(=O)c2ccccc2O)cc1` gave TEAD-YAP inh -50, FBW7 activator 0, GPR151 ag -2 and MITF primary -2.
Cc1ccc(-n2c(SCC(=O)N3CCCC3)nc3c(sc(=S)n3-c3cc(C)ccc3F)c2=O)cc1 was read as TEAD-YAP inh 7, FBW7 activator 0, GPR151 ag 6.7*, MITF primary 6, GPR151 confirm 1 and GPR119 ag 0.
Screening Cn1c(=O)c([N+](=O)[O-])c(NCc2ccccc2)c2ccccc21 returned TEAD-YAP inh -3, FBW7 activator 0, GPR151 ag 8.1*, MITF primary 11, GPR151 confirm 0 and GPR119 ag 0.
Screening CCCCc1ccc(-c2nc(Nc3cc(Cl)ccc3OC)c3ccccc3n2)cc1 returned TEAD-YAP inh 9, FBW7 activator 0, GPR151 ag 0 and MITF primary -10.
`N/C(CC(=O)NC1CCCCC1)=N\OCC(=O)NC(c1ccccc1)c1ccccc1` gave TEAD-YAP inh 9, FBW7 activator 0, GPR151 ag 1 and MITF primary 12.
Screening C=CCN(c1ccc(C(=O)OCC)cc1)S(C)(=O)=O returned TEAD-YAP inh -6, FBW7 activator 0, GPR151 ag 4.9*, MITF primary 1, GPR151 confirm 0 and GPR119 ag -3.
For CC(C)NC(=O)Cn1nc2c3ccccc3nc(C3CC3)n2c1=O the results were TEAD-YAP inh -1, FBW7 activator 0, GPR151 ag 2 and MITF primary 4.
Screening COc1ccccc1/C=N/NC(=O)c1[nH]c(C)c(C(=O)N/N=C/c2ccccc2OC)c1C returned TEAD-YAP inh 1, FBW7 activator 0, GPR151 ag 0 and MITF primary -2.
For CC1CCCN(S(=O)(=O)c2ccc(C(=O)Nc3nc4c(s3)Cc3ccccc3-4)cc2)C1 (centres undefined) the results were TEAD-YAP inh -6, FBW7 activator 0, GPR151 ag 0 and MITF primary 10.
`O=C1CN(C(=O)COc2ccc(Br)cc2Cl)c2ccccc2N1` gave TEAD-YAP inh 6, FBW7 activator 1, GPR151 ag -1 and MITF primary -10.
Screening CCOc1cc(NC(=O)C2CCCO2)c(OCC)cc1NC(C)=O (centres undefined) returned TEAD-YAP inh -8, FBW7 activator 0, GPR151 ag 15*, MITF primary 20, GPR151 confirm 1 and GPR119 ag 10.
`CC(=O)N(C)c1ccc(C(F)(F)F)cc1[N+](=O)[O-]` gave TEAD-YAP inh 1, FBW7 activator 0, GPR151 ag -1 and MITF primary 4.
Screening CCOc1ccccc1NC(=O)CSc1nc2ccc(N3C(=O)c4ccccc4C3=O)cc2s1 returned TEAD-YAP inh 1, FBW7 activator 0, GPR151 ag 1 and MITF primary 0.
O=C(Nc1ccccc1)c1ccc2nc(NC(=O)C3CCCCC3)sc2c1 was read as TEAD-YAP inh 2, FBW7 activator 0, GPR151 ag -2 and MITF primary -7.
For CC[C@H](C)NC(=O)CCCc1nnc2n(CCC(C)C)c(=O)c3sccc3n12 the results were TEAD-YAP inh 1, FBW7 activator 0, GPR151 ag -1 and MITF primary 2.
Screening O=C(Nc1nc(-c2ccc(I)cc2)cs1)C1CC1 returned TEAD-YAP inh -41, FBW7 activator 0, GPR151 ag 5.9*, MITF primary 13, GPR151 confirm 0 and GPR119 ag 9.
Screening Cc1cccc(C(=O)NCCCN(C)C)c1 returned TEAD-YAP inh -3, FBW7 activator 0, GPR151 ag 7.7*, MITF primary -2, GPR151 confirm -1 and GPR119 ag -2.
`CCn1c(=NC(=O)c2ccco2)sc2cccc(OC)c21` gave TEAD-YAP inh 7, FBW7 activator 0, GPR151 ag 5.0*, MITF primary -2, GPR151 confirm 0 and GPR119 ag -2.
For CCCNC(=O)c1cc(NCC)nc2ccccc12 the results were TEAD-YAP inh -5, FBW7 activator 0, GPR151 ag 5.2*, MITF primary -5, GPR151 confirm 1 and GPR119 ag -1.
Screening Cc1ccc(N2CC(C(=O)Nc3ccc(C)c(Cl)c3)CC2=O)cc1 (centres undefined) returned TEAD-YAP inh -10, FBW7 activator 0, GPR151 ag -1 and MITF primary 8.
For CCN1CCN(C(=S)Nc2cccc(Cl)c2)CC1 the results were TEAD-YAP inh 6, FBW7 activator 0, GPR151 ag 5.8*, MITF primary 23, GPR151 confirm 0 and GPR119 ag -4.
`COc1ccccc1NC(=O)CC(O)(C(F)(F)F)C(F)(F)F` gave TEAD-YAP inh 14, FBW7 activator 0, GPR151 ag 5.8*, MITF primary 3, GPR151 confirm 0 and GPR119 ag 1.
`COc1ccc(/C=N/NC(=O)C(O)(c2ccccc2)c2ccccc2)c(OC)c1OC` gave TEAD-YAP inh -3, FBW7 activator 0, GPR151 ag -1 and MITF primary -3.
Screening COc1ccccc1OCc1nc2ccc(-c3ccnc(N)n3)cc2[nH]1 returned TEAD-YAP inh 14, FBW7 activator 0, GPR151 ag 0 and MITF primary 12.
For CCOC(=O)c1cnc2ccc(OC)cc2c1Nc1ccccc1C the results were TEAD-YAP inh -5, FBW7 activator 0, GPR151 ag 0 and MITF primary 3.
Screening COc1ccc(Cc2nnc(SCC(=O)Nc3ccc(C)c([N+](=O)[O-])c3)o2)cc1 returned TEAD-YAP inh 8, FBW7 activator 0, GPR151 ag 7.4*, MITF primary 10, GPR151 confirm 0 and GPR119 ag -9.
`C=CCNC(=O)c1ccccc1NC(=O)CN(c1cccc(Cl)c1C)S(C)(=O)=O` gave TEAD-YAP inh 3, FBW7 activator 0, GPR151 ag 5.2*, MITF primary -3, GPR151 confirm 0 and GPR119 ag -5.
For CC1=C(C(=O)N2CCOCC2)C(c2ccc(Cl)cc2)NC(=O)N1 (centres undefined) the results were TEAD-YAP inh -9, FBW7 activator 0, GPR151 ag 0 and MITF primary -1.
